{
  "source": "the supplement of paper PMC8728848",
  "binders": {"B1": {"name": "Awp1 (Candida glabrata) (protein)", "chain": "MSLITIFAFLIKATLVLSLDILTPTTLTGDQTFNEDVSVVSSLTLNDGSQYLFNNLLQIAPSSASVTANALAAVSVFTFSLPPSSSLSNSGTLIISNSNTGPSTEQHIVITPNVMANTGTITLSLAHTNTDSSSTLIIDPVTFYNTGTINYESIGSETNDPSLTGNILSIGSSGRTLQNLGTINLNAANSYYLLGTITENSGSINVQKGFLYVNALDFIGNTINLSTTTALAFISPVSQVVRVRGVFFGNIIASVGSSGTFSYNTQTGILTVTTNGVYSYDIGCGYNPALMSGQQETLSFQGNPYDTFLVLVNQPIPSDLTCAAVSSSITPSSSVEPSSSVVPSSSVEPSSSVEPSSSVEPSSSVEPSSSVEPSSSVEPSSSVEPSSSVEPSSSVEPSSSVEPSSSVEPSSSVEPSSSVEPSSSVEPSSSVEPSSSVEPSSSVEPSSSVEPSSSVEPSSLIVPSSSVEPSSSVLPSSSVVPSSSVEPSTPPIPSSSVEPSSSVVPSSPAVPSSSVEPSTPPIPSSSVVSASVFDTSSTLPSSPSVPPSSVSPSTISTPSSSAAPSSFCPTCVSSGTPPAPSSSAIVPTSSAGGGNGGDNREPGAAGQPGAAGQPGAAGQPGAAGQPGAAGQPGAAGQPGAAGQPGAAGQPGAAGQPGAAGQPGAGFGVGSEQPTPGAGAGSGSADGNQSGTGSGTGNGQQGSGQAGSGQAGSGQEGSGQAGSGQAGSGQAGSGQAGSGQAGLDNTASGQSEGGQASAMDGDQSGRDGQSNSGSLLQPNAQQGTGSGTGSDIGADQASGESPGQIGDAQPGSGTDQSSGRHSLAAEARTSQSHSLAADARTRSTTRQTSVIAPDTAPGTASGTAPGTAPGTAVVTTFHGCGTVNHKGMINILLALALLVLL"}},
  "test_in_all_cases": "glycan array binding signal (z-score within array); higher = stronger binding",
  "settings_in_all_cases": "glycan notation: IUPAC condensed, linker removed",
  "key": {"[1]": {"molecular_target": "Fuc(a1-2)Gal(b1-3)GalNAc(b1-3)Gal(a1-4)Gal(b1-4)Glc", "outline": "(§1)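 The Consortium for Functional Glycomics database supplied 3228 glycan arrays, of which those lacking an available protein sequence were dropped. The binding signal, a within-array Z-score, was averaged across arrays of the same protein sequence and across linkers. Negative scores can be read as non-binding.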"}, "[2]": {"molecular_target": "Fuc(a1-2)Gal(b1-3)GlcNAc(b1-2)Man(a1-3)[Fuc(a1-2)Gal(b1-3)GlcNAc(b1-2)Man(a1-6)]Man(b1-4)GlcNAc(b1-4)GlcNAc", "outline": "as §1"}, "[3]": {"molecular_target": "Fuc(a1-2)Gal(b1-3)GlcNAc(b1-3)Gal(b1-4)Glc", "outline": "as §1"}, "[4]": {"molecular_target": "Fuc(a1-2)Gal(b1-3)GlcNAc(b1-3)GalNAc", "outline": "as §1"}, "[5]": {"molecular_target": "Fuc(a1-2)Gal(b1-3)[Fuc(a1-4)]GlcNAc", "outline": "as §1"}, "[6]": {"molecular_target": "Fuc(a1-2)Gal(b1-3)[Fuc(a1-4)]GlcNAc(b1-3)[Gal(b1-4)GlcNAc(b1-6)]Gal(b1-4)Glc", "outline": "as §1"}, "[7]": {"molecular_target": "Fuc(a1-2)Gal(b1-4)GlcNAc(b1-3)Gal(b1-4)GlcNAc(b1-3)Gal(b1-4)GlcNAc", "outline": "as §1"}, "[8]": {"molecular_target": "Fuc(a1-2)Gal(b1-4)[Fuc(a1-3)]GlcNAc(b1-3)[Neu5Ac(a2-6)Gal(b1-4)GlcNAc(b1-6)]Gal(b1-4)Glc", "outline": "as §1"}, "[9]": {"molecular_target": "Fuc(a1-2)Gal3S(b1-4)GlcNAc", "outline": "as §1"}, "[10]": {"molecular_target": "Fuc(a1-2)[Gal(a1-3)]Gal(b1-3)GalNAc(b1-3)Gal(a1-4)Gal(b1-4)Glc", "outline": "as §1"}, "[11]": {"molecular_target": "Fuc(a1-2)[Gal(a1-3)]Gal(b1-3)GlcNAc", "outline": "as §1"}, "[12]": {"molecular_target": "Fuc(a1-2)[Gal(a1-3)]Gal(b1-4)GlcNAc(b1-3)GalNAc", "outline": "as §1"}, "[13]": {"molecular_target": "Fuc(a1-2)[GalNAc(a1-3)]Gal(b1-3)GalNAc(b1-3)Gal(a1-4)Gal(b1-4)Glc", "outline": "as §1"}, "[14]": {"molecular_target": "Fuc(a1-2)[GalNAc(a1-3)]Gal(b1-4)[Fuc(a1-3)]GlcNAc", "outline": "as §1"}, "[15]": {"molecular_target": "Fuc(a1-3)[Gal(b1-4)]GlcNAc(b1-2)Man(a1-3)[Fuc(a1-3)[Gal(b1-4)]GlcNAc(b1-2)Man(a1-6)]Man(b1-4)GlcNAc(b1-4)[Fuc(a1-6)]GlcNAc", "outline": "as §1"}, "Gal(a1-4)Gal(b1-4)Glc": {"molecular_target": "Gal(a1-4)Gal(b1-4)Glc", "outline": "as §1"}, "Gal(a1-4)Gal(b1-4)GlcNAc": {"molecular_target": "Gal(a1-4)Gal(b1-4)GlcNAc", "outline": "as §1"}, "[16]": {"molecular_target": "Gal(a1-4)Gal(b1-4)GlcNAc(b1-3)Gal(b1-4)Glc", "outline": "as §1"}, "Gal(b1-2)Gal": {"molecular_target": "Gal(b1-2)Gal", "outline": "as §1"}, "[17]": {"molecular_target": "Gal(b1-3)GalNAc(a1-3)[Fuc(a1-2)]Gal(b1-4)Glc", "outline": "as §1"}, "[18]": {"molecular_target": "Gal(b1-3)GalNAc(b1-4)[Neu5Ac(a2-3)]Gal(b1-4)Glc", "outline": "as §1"}, "[19]": {"molecular_target": "Gal(b1-3)GlcNAc(b1-2)[Gal(b1-3)GlcNAc(b1-6)]Man(a1-6)[Gal(b1-3)GlcNAc(b1-2)Man(a1-3)]Man(b1-4)GlcNAc(b1-4)GlcNAc", "outline": "as §1"}, "[20]": {"molecular_target": "Gal(b1-3)GlcNAc(b1-3)Gal(b1-4)GlcNAc(b1-6)[Gal(b1-3)GlcNAc(b1-3)]Gal(b1-4)Glc", "outline": "as §1"}, "[21]": {"molecular_target": "Gal(b1-3)[Neu5Ac(a2-6)]GalNAc", "outline": "as §1"}, "[22]": {"molecular_target": "Gal(b1-4)GlcNAc(a1-6)Gal(b1-4)GlcNAc", "outline": "as §1"}, "[23]": {"molecular_target": "Gal(b1-4)GlcNAc(b1-2)Man(a1-6)[GlcNAc(b1-2)Man(a1-3)]Man(b1-4)GlcNAc(b1-4)GlcNAc", "outline": "as §1"}, "[24]": {"molecular_target": "Gal(b1-4)GlcNAc(b1-2)[Gal(b1-4)GlcNAc(b1-4)]Man(a1-3)[Gal(b1-4)GlcNAc(b1-2)Man(a1-6)]Man(b1-4)GlcNAc(b1-4)GlcNAc", "outline": "as §1"}, "[25]": {"molecular_target": "Gal(b1-4)GlcNAc(b1-2)[Gal(b1-4)GlcNAc(b1-4)]Man(a1-3)[GlcNAc(b1-4)][Gal(b1-4)GlcNAc(b1-2)Man(a1-6)]Man(b1-4)GlcNAc(b1-4)GlcNAc", "outline": "as §1"}, "[26]": {"molecular_target": "Gal(b1-4)GlcNAc(b1-3)Gal(b1-4)GlcNAc(b1-3)Gal(b1-4)GlcNAc(b1-3)Gal(b1-4)GlcNAc(b1-2)Man(a1-3)[Gal(b1-4)GlcNAc(b1-3)Gal(b1-4)GlcNAc(b1-3)Gal(b1-4)GlcNAc(b1-3)Gal(b1-4)GlcNAc(b1-2)Man(a1-6)]Man(b1-4)GlcNAc(b1-4)[Fuc(a1-6)]GlcNAc", "outline": "as §1"}, "[27]": {"molecular_target": "Gal(b1-4)GlcNAc(b1-3)Gal(b1-4)GlcNAc(b1-6)[Gal(b1-3)]GalNAc", "outline": "as §1"}, "[28]": {"molecular_target": "Gal(b1-4)GlcNAc(b1-3)[Gal(b1-4)GlcNAc(b1-6)]Gal(b1-4)GlcNAc", "outline": "as §1"}},
  "note": "This is one part of a sample in which the strongest signals are shown more often than they occur.",
  "data": [
    {"binder": "B1", "values": [
      {"measurement": "glycan array binding signal (z-score)", "setting": "[1]", "value": -0.191},
      {"measurement": "glycan array binding signal (z-score)", "setting": "[2]", "value": 3.11},
      {"measurement": "glycan array binding signal (z-score)", "setting": "[3]", "value": -0.568},
      {"measurement": "glycan array binding signal (z-score)", "setting": "[4]", "value": -0.915},
      {"measurement": "glycan array binding signal (z-score)", "setting": "[5]", "value": 0.456},
      {"measurement": "glycan array binding signal (z-score)", "setting": "[6]", "value": 2.29},
      {"measurement": "glycan array binding signal (z-score)", "setting": "[7]", "value": 0.341},
      {"measurement": "glycan array binding signal (z-score)", "setting": "[8]", "value": 0.4},
      {"measurement": "glycan array binding signal (z-score)", "setting": "[9]", "value": 0.168},
      {"measurement": "glycan array binding signal (z-score)", "setting": "[10]", "value": -0.456},
      {"measurement": "glycan array binding signal (z-score)", "setting": "[11]", "value": -0.399},
      {"measurement": "glycan array binding signal (z-score)", "setting": "[12]", "value": -1.3},
      {"measurement": "glycan array binding signal (z-score)", "setting": "[13]", "value": 0.017},
      {"measurement": "glycan array binding signal (z-score)", "setting": "[14]", "value": -1.15},
      {"measurement": "glycan array binding signal (z-score)", "setting": "[15]", "value": 2.28},
      {"measurement": "glycan array binding signal (z-score)", "setting": "Gal(a1-4)Gal(b1-4)Glc", "value": 2.6},
      {"measurement": "glycan array binding signal (z-score)", "setting": "Gal(a1-4)Gal(b1-4)GlcNAc", "value": 1.02},
      {"measurement": "glycan array binding signal (z-score)", "setting": "[16]", "value": 0.176},
      {"measurement": "glycan array binding signal (z-score)", "setting": "Gal(b1-2)Gal", "value": -1.15},
      {"measurement": "glycan array binding signal (z-score)", "setting": "[17]", "value": 3.43},
      {"measurement": "glycan array binding signal (z-score)", "setting": "[18]", "value": -0.686},
      {"measurement": "glycan array binding signal (z-score)", "setting": "[19]", "value": 2.35},
      {"measurement": "glycan array binding signal (z-score)", "setting": "[20]", "value": 2.29},
      {"measurement": "glycan array binding signal (z-score)", "setting": "[21]", "value": -0.433},
      {"measurement": "glycan array binding signal (z-score)", "setting": "[22]", "value": 3},
      {"measurement": "glycan array binding signal (z-score)", "setting": "[23]", "value": 0.086},
      {"measurement": "glycan array binding signal (z-score)", "setting": "[24]", "value": -0.236},
      {"measurement": "glycan array binding signal (z-score)", "setting": "[25]", "value": -0.307},
      {"measurement": "glycan array binding signal (z-score)", "setting": "[26]", "value": 2.42},
      {"measurement": "glycan array binding signal (z-score)", "setting": "[27]", "value": 0.7},
      {"measurement": "glycan array binding signal (z-score)", "setting": "[28]", "value": -0.342}
    ]}
  ]
}
